Test results taken from the supplement of paper PMC3334620.
In all, about 33,000 sequences were measured (“E-score (-0.5 to 0.5)”: median about -0.0014, highest 2% from about 0.25 on). Many of the other results were omitted from the sample, so the highest values are more common in it than they were.

Biological target: T1, Cad1 (UniProt P24813)
T1 sequence: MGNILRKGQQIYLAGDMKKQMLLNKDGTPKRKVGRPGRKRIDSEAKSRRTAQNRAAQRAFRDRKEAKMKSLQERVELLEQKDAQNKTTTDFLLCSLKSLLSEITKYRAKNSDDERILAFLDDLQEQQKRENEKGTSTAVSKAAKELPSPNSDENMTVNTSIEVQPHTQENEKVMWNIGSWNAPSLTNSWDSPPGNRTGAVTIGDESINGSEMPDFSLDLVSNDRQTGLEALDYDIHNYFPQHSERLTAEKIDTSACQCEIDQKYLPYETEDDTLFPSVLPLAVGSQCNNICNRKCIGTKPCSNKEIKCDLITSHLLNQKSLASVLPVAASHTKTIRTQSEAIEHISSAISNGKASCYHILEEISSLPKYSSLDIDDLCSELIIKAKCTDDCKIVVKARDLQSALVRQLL
Assay: PBM E-score (8-mer binding enrichment) (E-score (-0.5 to 0.5)); higher = stronger / more preferred TF binding
Conditions: protein concentration: 100 nM; construct: GST-full length
In short: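 For each ungapped eight-base word taken together with its reverse complement, the Universal PBM Analysis Suite assigned an E-score. Binding data came from GST-tagged yeast transcription factors, applied at about 100-200 nM, on universal all-10-mer Agilent arrays made double-stranded by primer extension. Fluorescent anti-GST marked bound protein, and scans were normalised with masliner.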

Sequence	PBM E-score
CGTTGGTA	0.141
CATAATTA	0.279
CATCGCGA	0.25
ACTCGCGC	0.0881
AATTTTTC	0.145
TGAACTAA	-0.063
ATATTAAA	0.385
CTCGCGAG	0.279
CCCGCCGA	-0.0624
ATTTAACA	0.193
AAATTACA	0.191
AATTCCAG	0.257
CTATAATA	-0.101
AACCGCGT	0.122
TATAGGAA	0.127
GTTGGAGA	-0.0985
GTGCGCAA	0.0688
CAACAGGA	-0.182
CCCTCGAC	-0.0126
ACTATTAA	0.123
CGCGCGCC	0.254
GGATCCGA	-0.00022

Sequence	PBM E-score
CACGACTA	-0.148
ATGAACGA	0.111
GTATTAAA	0.0777
ATCGCATA	0.0254
GGTTACTA	0.0723
AAACACCA	-0.00879
AGTGGCGG	-0.014
AAGCGCTC	0.0197
TAGTAAGA	0.265
ATTTTGTC	0.121
GCGAGGCC	-0.113
GCGCGCGA	0.265
AATTCCAC	0.111
ATCGTTAC	0.0243
CCGGTAGC	-0.164
CATTAATA	0.297
CTTGCTAA	-0.13
GGAGATCA	-0.0337
CTAGCCCA	-0.145
CAAATTTC	0.201
CGGGTTTC	0.179
CGGAACAC	0.235

Sequence	PBM E-score
TTAGTAAA	0.339
TTATTCAA	0.252
AATCTAGC	0.08
AACTTGAG	-0.154
CGCGCGAG	0.302
AACTTATA	0.257
AATTACGA	0.148
AAATTTGA	0.325
CAACAACA	0.269
ACCGATTA	0.123
GCCAGGGA	-0.103
ATACGTAA	0.2
AATTAGAG	0.0346
AATAAAAA	0.264
ACACTATC	0.115
AATAATAC	0.205
CCTCCATA	-0.254
ATTACCAC	0.161
ATTACATA	0.296
AACGCGAG	0.115
AGCTAGTG	-0.0897
ACTCCGTA	-0.228

Sequence	PBM E-score
ATTGGTCC	0.0438
GCAGCTGA	0.0932
AACTAATA	0.351
ACACAGCA	0.076
ATTAGTGA	0.14
TGATTAAA	0.123
CTCGCCAC	-0.0198
ACGGCTGA	0.0503
ACCGCGAG	-0.00282
ACGCTTTA	0.0919
CCCTACCG	-0.112
GCTGATAA	0.161
ATTCTCCC	0.115
GGATATTA	0.163
AACGATAC	0.0534
ATCCAGGG	-0.173
CGCATGCC	0.252
TTATTAAA	0.307
GCTGACAA	0.412
AGCTCGCG	0.262
